CD11b adhes enh = CD11b/CD18-fibrinogen binding enhancement | hit rate 0.07% among 93,000 | K562 CD11b/CD18 adhesion to fibrinogen, ATPlite luminescence | activation, % at 10 µM | AID 1499;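 active = 10 µM primary screen giving 50% or more activity, confirmed by 40% or more on retest at that dose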
Target sequence (P05107 whole entry, looked up, other chains not shown): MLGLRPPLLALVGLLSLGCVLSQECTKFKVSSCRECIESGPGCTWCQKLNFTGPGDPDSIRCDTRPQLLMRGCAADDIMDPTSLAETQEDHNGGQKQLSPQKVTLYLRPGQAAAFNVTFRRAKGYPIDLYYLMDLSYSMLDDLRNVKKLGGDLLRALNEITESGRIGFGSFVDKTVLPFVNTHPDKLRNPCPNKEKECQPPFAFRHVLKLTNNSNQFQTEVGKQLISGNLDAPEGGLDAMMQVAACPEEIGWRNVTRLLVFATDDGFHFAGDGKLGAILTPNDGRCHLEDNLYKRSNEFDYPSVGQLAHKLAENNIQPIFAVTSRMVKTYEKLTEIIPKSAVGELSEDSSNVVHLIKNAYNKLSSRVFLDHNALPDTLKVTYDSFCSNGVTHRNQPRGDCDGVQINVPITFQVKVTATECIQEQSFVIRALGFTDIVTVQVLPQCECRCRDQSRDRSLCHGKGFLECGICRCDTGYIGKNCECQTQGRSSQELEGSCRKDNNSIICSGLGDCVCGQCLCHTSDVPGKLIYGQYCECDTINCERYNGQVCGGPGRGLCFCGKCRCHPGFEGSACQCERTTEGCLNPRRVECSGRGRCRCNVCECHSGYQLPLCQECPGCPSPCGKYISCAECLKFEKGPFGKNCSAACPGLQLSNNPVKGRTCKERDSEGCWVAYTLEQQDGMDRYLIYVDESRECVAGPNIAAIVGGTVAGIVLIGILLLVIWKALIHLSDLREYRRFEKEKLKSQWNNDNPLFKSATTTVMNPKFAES
E coli RNAP = Escherichia coli RNA polymerase inhibition. P0A8V2. hit rate 0.2% among 62,000. E. coli RNA polymerase, fluorescence transcription assay. inhibition, %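 (tested at 10 µM)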; in the data active = inhibition above about 20%
CD11b adhes inh = CD11b/CD18-fibrinogen binding inhibition | P05107+P11215 | hit rate 0.54% among 93,000 | inhibition, % at 10 µM | AID 1497 | K562 CD11b/CD18 adhesion to fibrinogen, ATPlite luminescence; Mn2+ added to activate the integrin;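 active = primary inhibition of 50% or more at 10 µM, then 40% or more on retest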
Pyk2 oligo antag = Pyk2 (human) oligomerization antagonism; Q293 cells, Pyk2 FERM NanoBiT luminescence; active compounds read low; z-score (the deposit names both 25 µM and 10 µM); hit rate 0.83% among 99,000;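 active = Z-score of -3 or lower, scaled per plate to the spread of control and sample wells; inactive = z-score above -3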;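 note: negative z-score means lost luminescence so less FERM oligomerization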
Cav3 T inh = human Cav3.2 channel inhibition, primary screen | O95180 | Cav3.2-expressing cells, Fluo-4 calcium fluorescence FDSS; active compounds read low | B-score at 10 µM | hit rate 4% among 100,000 | AID 449739;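 active = single-dose well whose peak fluorescence ratio is a statistical outlier from its plate by either plate-standardised score or position-corrected B-score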
Numbers stand for hits; . = inactive; / = not tested or not shown. Rows were chosen to be rich in hits. Some 4.2% of all compounds tested hit in one or more screens of this group.

SMILES	CD11b adhes enh	E coli RNAP	CD11b adhes inh	Pyk2 oligo antag	Cav3 T inh
c1ccc(Oc2cc(-c3ccccc3)nc(-c3ccccc3)n2)cc1	.	/	.	/	/
O=C(O)c1cccc(CSc2nc(-c3ccc(Cl)cc3)cc(C(F)(F)F)n2)c1	.	/	75.1	.	.
Cc1cccc(COCC(Cc2ccccc2)N2CCN(C(=O)c3cc(Cl)cc(Cl)c3)CCC2=O)c1 (configuration not stated)	/	/	/	/	-3.4
O=C(COC(=O)c1cccc(S(=O)(=O)N2CCOCC2)c1)Nc1nc(-c2ccccc2Cl)cs1	/	/	/	.	-5
O=C(Cn1nnc(-c2ccccc2F)n1)NCCc1ccccc1	.	.	.	/	.
C=CCn1c(SCc2c(C)noc2C)nc2sc3c(c2c1=O)CCCC3	.	/	.	.	-3.8
CCN(CC)c1ccc2cc(-c3nnc(-c4ccccc4)o3)c(=O)oc2c1	/	/	/	.	-11
O=C(NCCC1=CCCCC1)C(=O)NCc1ccccc1Cl	.	/	.	.	.
O=C(Nc1ccc(Cl)cc1)C1=Cc2cc(Cl)ccc2OC1	.	/	.	.	.
Cc1cc(N2CCC(C)CC2)nc(SCC(=O)c2ccccc2)n1	/	/	/	.	-4.7
CCN(CC)S(=O)(=O)c1cc([N+](=O)[O-])ccc1NNC(=O)Nc1ccc(F)cc1	.	/	.	.	.
CCCCn1nnnc1SCC(=O)NNC(=O)C1CCCCC1	.	/	.	.	.
Clc1ccc(Sc2cc(Cl)c(-c3ccccc3)nn2)cc1	/	/	/	-3.4	.
CN(CCOc1ccccc1)S(=O)(=O)c1ccc2oc3ccccc3c2c1	.	/	.	.	-5.4
O=C(NC1CCCC1)C(c1ccccc1)N(Cc1ccc2c(c1)OCO2)C(=O)Cc1cccs1 (configuration not stated)	/	/	/	-3.1	-5.9
CC(=O)N1CCN(c2ccccc2NC(=O)COc2cc(C)ccc2C(C)C)CC1	.	.	.	.	-5.7
CN(C)c1nc(SCc2ccc(Cl)cc2)nc2c1CCCC2	.	/	.	.	.
Cc1cc(C(=O)N[C@@H](c2ccccc2)[C@]2(C)C[C@H]2[C@@H](C)C(=O)Nc2ccc3ccccc3c2)no1	/	/	/	/	-4.6
CC(C)c1[nH]nc2c1C(Cc1ccccc1)C(C#N)=C(N)O2 (configuration not stated)	.	.	.	.	-8.6
CN(C)c1ccnc(N(Cc2ccccc2)Cc2ccccc2)c1C#N	.	/	.	.	.
Cc1csc(NC(=O)CSc2nc3ccccc3s2)n1	.	/	.	.	-7
CCCOc1nc(N)c(C#N)c(-c2ccccc2F)c1C#N	.	.	.	-3.1	.
CC(C)(C)N1CC(c2nc3ccccc3n2CCOc2ccccc2)CC1=O (configuration not stated)	.	/	.	.	-3.9
COC(=O)C1=C(C(=O)OC)[C@@H]2N(C)c3ccc(OC)cc3[C@@]23C[C@@H](C(=O)OC)N(S(=O)(=O)c2ccc(OC)cc2)C3=N1	/	/	/	/	.
O=S(=O)(c1ccc2oc3ccccc3c2c1)N1CCCC1	/	/	/	.	.
SMILES	CD11b adhes enh	E coli RNAP	CD11b adhes inh	Pyk2 oligo antag	Cav3 T inh
CCOC(=O)c1c(-c2ccc(C)o2)csc1NC(=O)CSc1nnc(C)s1	.	.	.	.	-6.2
Cc1occc1-c1nnc(SCC(=O)Nc2nc3ccccc3s2)o1	.	/	.	.	.
COCCCNC(=S)NNC(=O)c1csc2ccccc12	.	/	.	/	/
CC(/C=N/NC(=O)c1cc(-c2cccs2)[nH]n1)=C\c1ccccc1	.	/	.	/	/
COC(=O)c1ccc(CSc2nc(N3CCOCC3)c3c(c2C#N)CC(C)(C)OC3)o1	.	.	.	.	.
Cc1ccc(-n2c(N)c(C(N)=O)sc2=S)c(C)c1	.	.	.	.	/
O=C(NCC(=O)N(CC1CCCO1)C1(C(=O)NC2CCCCC2)CCCCC1)c1ccccc1 (configuration not stated)	.	/	.	.	/
N#C/C(=C\c1cccc(NC(=O)c2ccccc2Cl)c1)C(=O)NCCc1ccccc1	.	/	.	/	/
Clc1ccc(SCc2cc(Cl)nc(-c3ccccc3)n2)cc1	/	/	/	.	.
CC1CC(C)(C)N(C(=O)CN2C(=O)c3ccccc3C2=O)c2ccccc21 (configuration not stated)	/	/	/	.	4.5
CS(=O)(=O)N(CC(=O)N1CCN(c2cccc(Cl)c2)CC1)C1CCCCC1	.	.	.	.	.
O=C(c1cc(Cl)c(=O)n(Cc2ccc(Cl)cc2)c1)N1CCOCC1	/	/	/	.	.
c1cn2c(NC3CCCC3)c(-c3ccc(N4CCOCC4)cc3)nc2cn1	.	.	.	/	.
COc1ccc(CN(C(=O)c2ccco2)c2ccccc2)cc1	/	/	/	.	.
CCC(Sc1nc2ccccc2s1)C(=O)Nc1cc(C)on1 (configuration not stated)	/	/	/	.	.
Cc1ccc(-c2csc3ncnc(N4CCN(C(=O)c5ccccc5)CC4)c23)cc1	.	/	.	.	.
O=C(NC1CC1)c1c[nH]c2ccc(S(=O)(=O)Nc3cccc(C(F)(F)F)c3)cc2c1=O	/	.	/	.	-5.6
COc1ccc(C2C(C(C)=O)=C(C)N=c3s/c(=C\c4cc(C)n(C)c4C)c(=O)n32)c(OC)c1 (configuration not stated)	.	/	.	.	-5
COc1cccc(Cn2nnc(C(=O)NCc3ccccc3Cl)c2N)c1	.	.	.	/	-3.9
CCCSC1=C(C#N)C(c2cccs2)C(C(=O)Nc2ccccc2)=C(C)N1 (configuration not stated)	/	/	/	.	-2.7
COc1ccc(CCNC(=O)COC(=O)c2ccc(Br)o2)cc1	.	/	.	.	-3.8
O=C(O)C1=C[C@H](C2CC2)C[C@H](OCCCCO)O1	/	/	/	/	.
COC(=O)C(C)N(C(=O)c1cccc(Cl)c1)c1c(C)cccc1C (configuration not stated)	.	/	.	.	.
CCc1nc2ccccc2c(C(=O)OCC(=O)Nc2cccc(S(=O)(=O)N3CCOCC3)c2)c1C	/	/	/	-4.7	.

Source: PubChem BioAssay (several laboratories)
